From PubChem BioAssay
The source made the active and inactive calls. Unless noted, how the calls were made is not given here.

Assays:
[1] = system: Wnt5a (protein binding on small-molecule microarray); experiment: Wnt5a binders on small-molecule microarray, primary screen, biophysical, 635/667 nm fluorescence (AID 1142); conditions: 635 nm fluorescence, higher = more signal;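 further: fluorescence read at 667 nm with signal to noise per printed feature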
[2] = cell viability in Huh7 cells, primary screen, cytotoxicity control for HCV replication inhibitor project, CellTiter-Glo luminescence, basal, 48 h (AID 1143); conditions: Huh7 HCV replicon, higher = more signal, called active from +8 up or from −8 down;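 further: Huh7 hepatoma cells carrying a hepatitis C replication reporter with no stimulus; test concentration not given here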
[3] = P. aeruginosa biofilm formation inhibitors, primary screen, PAO1 strain, BacTiter-Glo luminescence, LB-PBS (AID 1144); conditions: 12 h, higher = more signal
[4] = CREB reporter modulators without forskolin, primary screen, cell-based, PC12, CRE-LacZ reporter, unstimulated (AID 1145); conditions: no forskolin, luminescence, 4.5 h, higher = more signal, called active from +8 up or from −8 down
[5] = CREB reporter modulators under forskolin, primary screen, cell-based, PC12, CRE-LacZ reporter, forskolin-stimulated (AID 1146); conditions: luminescence, 4.5 h, higher = more signal, called active from +8 up or from −8 down;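 further: PC12 cells with 6xCRE LacZ reporter stimulated by forskolin 10 µM; beta-galactosidase reporter signal reflecting CREB driven transcription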
[6] = biological target: Streptavidin (Streptomyces avidinii) (UniProt P22629); experiment: streptavidin binders on small-molecule microarray, primary screen, artefact control for SMM compound annotation, biophysical, 635/667 nm fluorescence (AID 1147); conditions: streptavidin binding, higher = more signal;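 further: signal reflects streptavidin binding to arrayed compounds as a control protein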
Sequence of Streptavidin (Streptomyces avidinii) (P22629 whole entry, looked up): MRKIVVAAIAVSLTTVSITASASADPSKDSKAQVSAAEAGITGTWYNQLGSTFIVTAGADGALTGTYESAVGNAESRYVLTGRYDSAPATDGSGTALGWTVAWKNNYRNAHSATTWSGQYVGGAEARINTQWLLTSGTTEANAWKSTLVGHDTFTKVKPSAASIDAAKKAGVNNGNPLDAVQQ

[7] = small-molecule binders of probe aInhba, primary screen, biochemical, small-molecule microarray, 635/667 nm fluorescence (AID 1148); conditions: higher = more signal;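 further: score merges 667nm spot fluorescence with signal-to-noise for antibody binding to printed compounds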
Torsin-1A (Homo sapiens) [8] = biological target: Torsin-1A (Homo sapiens) (UniProt O14656); experiment: torsin A binders from cell lysate, primary screen, small-molecule microarray, wild-type, 635/667 nm (AID 1149); conditions: COS7 hTOR1A-WT lysate, 635 nm fluorescence, higher = more signal
Sequence of Torsin-1A (Homo sapiens) (O14656 whole entry, looked up): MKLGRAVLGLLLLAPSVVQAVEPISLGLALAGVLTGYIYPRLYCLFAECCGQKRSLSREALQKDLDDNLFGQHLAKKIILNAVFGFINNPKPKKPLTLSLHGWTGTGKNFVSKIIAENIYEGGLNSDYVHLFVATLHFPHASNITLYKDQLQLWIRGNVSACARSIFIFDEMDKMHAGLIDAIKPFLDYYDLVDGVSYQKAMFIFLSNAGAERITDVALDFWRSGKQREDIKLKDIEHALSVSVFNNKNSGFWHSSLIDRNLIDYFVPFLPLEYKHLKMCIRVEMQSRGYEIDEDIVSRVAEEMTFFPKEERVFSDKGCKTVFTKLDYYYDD

Torsin-1A (Homo sapiens) [9] = biological target: Torsin-1A (Homo sapiens) (UniProt O14656); experiment: small-molecule binders of mutant TOR1A in lysate, primary screen, cell lysate, small-molecule microarray, COS7 lysate, 635/667 nm fluorescence (AID 1150); conditions: COS7 hTOR1A mutant lysate, 635 nm fluorescence, higher = more signal;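 further: score pools 667 nm emission and signal to noise measuring lysate protein binding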
[10] = system: Sonic hedgehog protein (Shh); experiment: small-molecule binders of Shh protein, primary screen, biochemical, small-molecule microarray, 635/667 nm fluorescence (AID 1151); conditions: small-molecule microarray binding, 635 nm fluorescence; higher = more signal;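 further: Shh protein binding to compounds spotted on small-molecule microarray slides; score combines spot fluorescence intensity with signal-to-noise across triplicate slides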
[11] = E. coli DRC41 culture turbidity changes, primary screen, E. coli filamentation inducer project, strain DRC41, OD650, 48 h (AID 1152);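 further: E. coli MC1000 strain DRC41 lacking acrAB efflux pump and sulA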; conditions: E. coli DRC41 (acrAB sulA), higher = more signal, called active from +8 up or from −8 down
[12] = small-molecule binders of probe aLefty1, primary screen, biochemical, small-molecule microarray, 635/667 nm fluorescence (AID 1153); conditions: higher = more signal;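 further: score merges spot fluorescence with signal-to-noise ratio from the scanned slide images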
[13] = PSAC antagonists in infected red cells, primary screen, cell-based, P. falciparum Indochina, OD700, 1 h (AID 1154); conditions: P. falciparum Indochina infected RBC osmotic lysis, higher = more signal, called active from +8 up or from −8 down
[14] = PSAC antagonists in infected red cells, primary screen, cell-based, P. falciparum Indochina, OD700, 2 h (AID 1155);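 further: lysis reports solute entry through the parasite surface anion channel PSAC; channel blockers reduce lysis of infected cells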; conditions: P. falciparum Indochina infected erythrocytes, osmotic lysis OD700; higher = more signal, called active from +8 up or from −8 down
[15] = osmotic lysis modulators in infected erythrocytes, primary screen, PSAC antagonist project, cell-based, P. falciparum Indochina, OD700, 3 h (AID 1156); conditions: higher = more signal, called active from +8 up or from −8 down
[16] = PSAC antagonists in infected red cells, primary screen, cell-based, P. falciparum Indochina, OD700, 18 h (AID 1157); conditions: P. falciparum Indochina infected erythrocytes, osmotic lysis OD700, 18 h; higher = more signal, called active from +8 up or from −8 down
[17] = modulators of S6 phosphorylation in cells, primary screen, cell-based, A549, cytoblot, luminescence, serum-stimulated (AID 1158); conditions: A549 phospho-S6 cytoblot, 5 h, higher = more signal;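 further: serum-stimulated A549 lung adenocarcinoma cells; signal is phosphorylated S6 detected by cytoblot immunostaining with HRP secondary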
[18] = biological target: NADPH oxidase 2 (Homo sapiens) (UniProt P04839); experiment: NOX2-dependent H2O2 signal modulators, primary screen, NOX inhibitor project, cell-based, HEK293-NOX2, PMA-stimulated, Amplex Red fluorescence (AID 1159); conditions: 45 min, higher = more signal, called active from +8 up or from −8 down; further: test concentration not given here
Sequence of NADPH oxidase 2 (Homo sapiens) (P04839 whole entry, looked up): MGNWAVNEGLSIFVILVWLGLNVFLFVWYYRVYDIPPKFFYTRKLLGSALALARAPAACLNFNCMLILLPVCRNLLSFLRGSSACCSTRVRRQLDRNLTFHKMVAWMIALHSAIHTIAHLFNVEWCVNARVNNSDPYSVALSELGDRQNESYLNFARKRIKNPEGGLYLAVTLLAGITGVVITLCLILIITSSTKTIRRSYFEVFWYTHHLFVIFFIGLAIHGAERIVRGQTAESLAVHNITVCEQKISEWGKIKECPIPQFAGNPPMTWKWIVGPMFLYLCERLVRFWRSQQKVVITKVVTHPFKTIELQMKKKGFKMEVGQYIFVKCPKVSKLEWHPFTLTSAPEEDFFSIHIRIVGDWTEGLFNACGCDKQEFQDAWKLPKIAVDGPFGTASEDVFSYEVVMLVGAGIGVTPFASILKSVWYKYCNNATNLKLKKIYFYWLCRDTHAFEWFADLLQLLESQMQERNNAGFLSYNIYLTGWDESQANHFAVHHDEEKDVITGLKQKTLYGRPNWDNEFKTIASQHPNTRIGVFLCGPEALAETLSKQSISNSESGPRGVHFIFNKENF

[19] = biological target: NADPH oxidase 4 (Homo sapiens) (UniProt Q9NPH5); experiment: NOX4-dependent H2O2 signal modulators, primary screen, NOX inhibitor project, cell-based, HEK293-NOX4, tetracycline-induced, Amplex Red fluorescence (AID 1160); conditions: 45 min, higher = more signal, called active from +8 up or from −8 down
Sequence of NADPH oxidase 4 (Homo sapiens) (Q9NPH5 whole entry, looked up): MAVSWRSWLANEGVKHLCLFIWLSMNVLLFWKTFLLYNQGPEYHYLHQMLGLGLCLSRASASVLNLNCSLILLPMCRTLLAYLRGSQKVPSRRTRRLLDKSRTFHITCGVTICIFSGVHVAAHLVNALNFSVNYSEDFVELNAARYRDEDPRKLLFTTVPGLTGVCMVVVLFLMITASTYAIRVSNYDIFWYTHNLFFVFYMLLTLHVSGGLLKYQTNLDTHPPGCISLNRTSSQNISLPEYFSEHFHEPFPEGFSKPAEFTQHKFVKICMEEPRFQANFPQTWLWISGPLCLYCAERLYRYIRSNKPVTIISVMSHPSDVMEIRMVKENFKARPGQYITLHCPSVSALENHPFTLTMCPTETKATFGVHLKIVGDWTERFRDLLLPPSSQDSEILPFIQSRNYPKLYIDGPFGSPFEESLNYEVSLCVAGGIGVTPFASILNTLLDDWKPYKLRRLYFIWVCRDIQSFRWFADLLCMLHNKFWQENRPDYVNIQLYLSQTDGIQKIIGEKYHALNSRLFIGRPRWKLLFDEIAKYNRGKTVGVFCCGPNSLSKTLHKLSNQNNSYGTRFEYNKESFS

[20] = biological target: NADPH oxidase 5 (Homo sapiens) (UniProt Q96PH1); experiment: NOX5-dependent H2O2 signal modulators, primary screen, NOX inhibitor project, cell-based, HEK293-NOX5, Amplex Red fluorescence (AID 1161); conditions: HEK293-NOX5, ionomycin, 45 min, higher = more signal
Sequence of NADPH oxidase 5 (Homo sapiens) (Q96PH1 whole entry, looked up): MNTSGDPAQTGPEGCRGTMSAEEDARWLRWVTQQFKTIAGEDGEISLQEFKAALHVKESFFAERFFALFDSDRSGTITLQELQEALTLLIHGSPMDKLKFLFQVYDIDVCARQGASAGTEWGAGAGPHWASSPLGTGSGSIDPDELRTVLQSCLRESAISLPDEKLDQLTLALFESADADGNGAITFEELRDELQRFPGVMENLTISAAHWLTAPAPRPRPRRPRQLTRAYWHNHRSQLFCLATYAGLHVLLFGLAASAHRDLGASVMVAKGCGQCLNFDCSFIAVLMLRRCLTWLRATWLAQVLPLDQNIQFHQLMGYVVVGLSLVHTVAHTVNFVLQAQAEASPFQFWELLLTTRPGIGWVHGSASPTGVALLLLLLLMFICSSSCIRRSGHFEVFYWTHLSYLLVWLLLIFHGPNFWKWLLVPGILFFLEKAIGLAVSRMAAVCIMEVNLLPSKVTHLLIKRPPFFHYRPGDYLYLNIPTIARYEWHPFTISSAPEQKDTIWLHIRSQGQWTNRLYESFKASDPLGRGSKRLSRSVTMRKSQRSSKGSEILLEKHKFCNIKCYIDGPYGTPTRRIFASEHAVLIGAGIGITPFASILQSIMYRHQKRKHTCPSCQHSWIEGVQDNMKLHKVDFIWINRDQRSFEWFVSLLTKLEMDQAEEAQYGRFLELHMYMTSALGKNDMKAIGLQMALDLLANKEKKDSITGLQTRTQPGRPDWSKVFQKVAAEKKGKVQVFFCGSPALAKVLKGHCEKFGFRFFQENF

C=CCC(OC(C)=O)[C@@H]1[C@@H](N(Cc2cccc3ccccc23)C(=O)c2ccc(-c3ccccc3)cc2)c2cc(OCCCO)ccc2N1C(=O)Cc1ccc2ccccc2c1 (stereo not given in full)
composite z-score [1]: -0.0281 | z-score [2]: -0.182 (inactive) | z-score [3]: 0.0777 (inactive) | z-score [4]: -0.141 (inactive) | z-score [5]: 0.0677 (inactive) | composite z-score [6]: 0.911 | composite z-score [7]: 0.0108 | composite z-score (Torsin-1A (Homo sapiens) [8]): -0.175 | composite z-score (Torsin-1A (Homo sapiens) [9]): -0.337 | composite z-score [10]: 0.068 | z-score [11]: -0.662 (inactive) | composite z-score [12]: -0.0164 | z-score [13]: 0.36 (inactive) | z-score [14]: 0.35 (inactive) | z-score [15]: -0.428 (inactive) | z-score [16]: 0.309 (inactive) | z-score [17]: -0.242 | z-score [18]: -1.49 (inactive) | z-score [19]: 1.15 (inactive) | z-score [20]: 0.311

C=CCC(OC(C)=O)[C@@H]1[C@@H](N(Cc2cc3ccccc3o2)C(=O)c2cccc3ccccc23)c2cc(OCCCO)ccc2N1C(=O)c1ccc2ccccc2n1 (stereo not given in full)
composite z-score [1]: 0.0394 | z-score [2]: -1.35 (inactive) | z-score [3]: -0.399 (inactive) | z-score [4]: 2.6 (inactive) | z-score [5]: -0.273 (inactive) | composite z-score [6]: 0.0002 | composite z-score [7]: -0.0131 | composite z-score (Torsin-1A (Homo sapiens) [8]): 0.866 | composite z-score (Torsin-1A (Homo sapiens) [9]): -0.661 | composite z-score [10]: 0.151 | z-score [11]: 0.595 (inactive) | composite z-score [12]: -0.239 | z-score [13]: 1.53 (inactive) | z-score [14]: 0.26 (inactive) | z-score [15]: 0.266 (inactive) | z-score [16]: 0.506 (inactive) | z-score [17]: 0.231 | z-score [18]: 0.889 (inactive) | z-score [19]: -0.605 (inactive) | z-score [20]: -1.64

COCCOC(=O)N1C(=O)[C@@]2(c3cc(C#CCCO)ccc31)[C@H](C(N)=O)[C@H]1C(=O)O[C@H](c3ccccc3)[C@H](c3ccccc3)N1[C@@H]2c1ccccc1OCCO
composite z-score [1]: 0.119 | z-score [2]: -3.54 (inactive) | z-score [3]: 0.00875 (inactive) | z-score [4]: 0.0695 (inactive) | z-score [5]: -0.29 (inactive) | composite z-score [6]: 0.612 | composite z-score [7]: 0.017 | composite z-score (Torsin-1A (Homo sapiens) [8]): 0.69 | composite z-score (Torsin-1A (Homo sapiens) [9]): 0.791 | composite z-score [10]: 1.13 | z-score [11]: -0.3 (inactive) | composite z-score [12]: -0.147 | z-score [13]: 12.2 (active) | z-score [14]: 2.47 (inactive) | z-score [15]: 1.99 (inactive) | z-score [16]: 0.68 (inactive) | z-score [17]: 1.02 | z-score [18]: 1.51 (inactive) | z-score [19]: 0.755 (inactive) | z-score [20]: 0.594

COC(=O)C1(Cc2ccccc2)C=C2C(=C(C)C(=O)C2C)CN1 (stereo not given)
composite z-score [1]: 0.266 | z-score [2]: -0.723 (inactive) | z-score [3]: 0.454 (inactive) | z-score [4]: 0.0075 (inactive) | z-score [5]: 0.727 (inactive) | composite z-score [6]: 0.621 | composite z-score [7]: 0.155 | composite z-score (Torsin-1A (Homo sapiens) [8]): 0.103 | composite z-score (Torsin-1A (Homo sapiens) [9]): 0.0914 | composite z-score [10]: -0.691 | z-score [11]: -0.492 (inactive) | composite z-score [12]: 0.695 | z-score [13]: 0.756 (inactive) | z-score [14]: -0.425 (inactive) | z-score [15]: -0.662 (inactive) | z-score [16]: -1.2 (inactive) | z-score [17]: 2.47 | z-score [18]: 0.436 (inactive) | z-score [19]: -0.568 (inactive) | z-score [20]: -4

O=C(NCc1ccc(F)cc1)[C@H]1C[C@H]2C(=O)N3CCC[C@H]3C(=O)N2[C@H]1c1ccc(O)cc1
composite z-score [1]: -0.216 | z-score [2]: -2.87 (inactive) | z-score [3]: 0.893 (inactive) | z-score [4]: 1.24 (inactive) | z-score [5]: -0.677 (inactive) | composite z-score [6]: -1.32 | composite z-score [7]: -0.443 | composite z-score (Torsin-1A (Homo sapiens) [8]): 0.264 | composite z-score (Torsin-1A (Homo sapiens) [9]): 0.202 | composite z-score [10]: 0.546 | z-score [11]: 1.84 (inactive) | composite z-score [12]: -0.491 | z-score [13]: 1.25 (inactive) | z-score [14]: -0.989 (inactive) | z-score [15]: -3.27 (inactive) | z-score [16]: -1.66 (inactive) | z-score [17]: 0.505 | z-score [18]: -1.35 (inactive) | z-score [19]: -0.184 (inactive) | z-score [20]: 0.601

COc1ccc(CCNC(=O)[C@@H]2c3ccccc3C(=O)N(Cc3ccccc3OC)[C@H]2c2ccc(CO)cc2)cc1
composite z-score [1]: 0.321 | z-score [2]: -0.449 (inactive) | z-score [3]: -0.0742 (inactive) | z-score [4]: 0.531 (inactive) | z-score [5]: -1.12 (inactive) | composite z-score [6]: 0.628 | composite z-score [7]: 0.0028 | composite z-score (Torsin-1A (Homo sapiens) [8]): 0.824 | composite z-score (Torsin-1A (Homo sapiens) [9]): 0.321 | composite z-score [10]: 0.126 | z-score [11]: -0.499 (inactive) | composite z-score [12]: -0.0303 | z-score [13]: 3.02 (inactive) | z-score [14]: 0.0323 (inactive) | z-score [15]: 0.709 (inactive) | z-score [16]: -0.0383 (inactive) | z-score [17]: -0.0817 | z-score [18]: -1.31 (inactive) | z-score [19]: -0.213 (inactive) | z-score [20]: -2.09

COC(=O)[C@@]1(Cc2ccc(F)cc2)[C@H]2c3cc(C(=O)N4CCCC4)n(Cc4ccccn4)c3C[C@H]2CN1C(=O)c1ccccc1
composite z-score [1]: 0.739 | z-score [2]: -1.56 (inactive) | z-score [3]: 0.261 (inactive) | z-score [4]: 0.966 (inactive) | z-score [5]: 1.35 (inactive) | composite z-score [6]: 0.498 | composite z-score [7]: 0.522 | composite z-score (Torsin-1A (Homo sapiens) [8]): -0.578 | composite z-score (Torsin-1A (Homo sapiens) [9]): 0.738 | composite z-score [10]: -0.138 | z-score [11]: -1.9 (inactive) | composite z-score [12]: 0.0479 | z-score [13]: 2.2 (inactive) | z-score [14]: 0.404 (inactive) | z-score [15]: 0.893 (inactive) | z-score [16]: 0.987 (inactive) | z-score [17]: 0.0347 | z-score [18]: 0.553 (inactive) | z-score [19]: -1.33 (inactive) | z-score [20]: -2.47

COC(=O)[C@@]1(Cc2ccc(OC)cc2)[C@H]2c3cc(C(=O)N4CCCC4)n(CCn4cc([N+](=O)[O-])nc4C)c3C[C@H]2CN1C(=O)c1ccccc1
composite z-score [1]: 1.94 | z-score [2]: -0.798 (inactive) | z-score [3]: -0.245 (inactive) | z-score [4]: 0.779 (inactive) | z-score [5]: 0.861 (inactive) | composite z-score [6]: 2.22 | composite z-score [7]: 1.84 | composite z-score (Torsin-1A (Homo sapiens) [8]): -0.236 | composite z-score (Torsin-1A (Homo sapiens) [9]): 1.75 | composite z-score [10]: -0.455 | z-score [11]: -2.21 (inactive) | composite z-score [12]: 2.16 | z-score [13]: 2.38 (inactive) | z-score [14]: 0.0212 (inactive) | z-score [15]: 0.217 (inactive) | z-score [16]: 0.543 (inactive) | z-score [17]: -0.108 | z-score [18]: 0.54 (inactive) | z-score [19]: -1.39 (inactive) | z-score [20]: -2.54
